Experimental findings from PubChem BioAssay (EPA / NIEHS) are described below.

Test [1] deals with Estrogen-related receptor gamma (Homo sapiens) (UniProt P62508). Kind of test: ATG_ERRg_TRANS: Attagene TRANS-FACTORIAL HepG2 Assay for human Estrogen-Related Receptor gamma (ERRg) (AID 2282977).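 Further: hits increase reporter signal over DMSO so potencies reflect activators.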 Conditions: HepG2 Attagene TRANS reporter, ERRg transactivation. The procedure, abridged: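 Exogenous NR-Gal4 chimera activity measured as reporter transcript induction after 24 h in transiently transfected HepG2 cells. RNA reverse-transcribed, PCR-amplified, 6-FAM-labelled and resolved by capillary electrophoresis; increase over DMSO baseline.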

In test [2] the target is human Retinoic Acid Receptor gamma (RARg), RARG (gene 5916) (UniProt P13631). Nature of the test: ATG_RARg_TRANS: Attagene TRANS-FACTORIAL HepG2 Assay for human Retinoic Acid Receptor gamma (RARg) (AID 2283009). A digest of the protocol:
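Transactivation of exogenous RARg-Gal4 fusion measured as reporter transcript induction after 24 h in transfected HepG2 cells. RNA reverse-transcribed, amplified, fluorescently labeled and resolved by capillary electrophoresis; increase relative to DMSO.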

The target of test [3] is Estrogen receptor beta (Homo sapiens) (UniProt Q92731). Kind of test: OT_ER_ERbERb_0480: Odyssey Thera (OT) 8-hour HEK293T Protein-Complementation Assay for Estrogen Receptor-beta/-beta Homodimer (AID 2283357).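 Further: active means signal gain over DMSO baseline.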 A digest of the protocol: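 ER-beta LBD homodimer PCA stably expressed in HEK293T; 8 h compound exposure, then formaldehyde fixation and Draq5 staining. Gain in nuclear/cytoplasmic fluorescence intensity versus DMSO vehicle, read on laser scanning cytometer.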

The target is the same in test [4]. Kind of test: OT_ER_ERbERb_1440: Odyssey Thera (OT) 24-hour HEK293T Protein-Complementation Assay for Estrogen Receptor-beta/-beta Homodimer (AID 2283380).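 Further: scored as signal increase over DMSO baseline for both agonists and antagonists.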 A digest of the protocol: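 Fluorescence increase, nuclear for agonists or whole-cell for antagonists, relative to DMSO vehicle, quantified by laser scanning cytometer after fixation and Draq5 staining. Readout from 24 h treatment of HEK293T cells carrying complementation-paired ER beta LBD (aa 310-547).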

Test [5] addresses Retinoic acid receptor RXR-alpha (Homo sapiens) (UniProt P19793). Nature of the test: OT_NURR1_NURR1RXRa_1440: Odyssey Thera (OT) 24-hour HEK293T Protein Complementation Assay for Nurr1/retinoid X receptor (RXR) (AID 2283386). The procedure, abridged:
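Gain in fluorescence, fitted relative to DMSO, reflects Nurr1–RXRα association in HEK293T cells after 24 h dosing. Bait and prey are each linked to a reporter-protein fragment that reassembles on interaction.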

A short description of test [6]: ACEA_AR_agonist_AUC_viability: ACEA Biosciences xCELLigence Real-Time Cell Analysis on Androgen Receptor Agonism for Viability (AID 2283775).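 On AC50: viability read 80 hours after compound addition.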 A digest of the protocol: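 22Rv1 cells; impedance growth kinetics; 8-pt 1:4 dilutions from 100 uM top final, ≤0.5% DMSO; n = 2; 80 h read; AUC viability, loss-of-signal vs DMSO.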
A short description of test [7]: ACEA_AR_antagonist_AUC_viability: ACEA Biosciences xCELLigence Real-Time Cell Analysis on Androgen Receptor Antagonism for Viability (AID 2283776).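 Further: 22Rv1 human prostate cancer cells growing on impedance electrode plates; area under impedance growth curve at 80 h after dosing as viability; hits lower the growth signal relative to DMSO meaning cytotoxicity.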 A digest of the protocol:
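Real-time electrical impedance tracks 22Rv1 proliferation after continuous compound exposure (top 100 uM final, 1:4 steps, 8 concentrations). The 80 h area-under-curve serves as the cytotoxicity readout relative to DMSO.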

Test [8] is described as follows: CCTE_Harrill_HTTr_CellCount_MCF7: CCTE's Cell Proliferation Assessment for the High-Throughput Transcriptomics (HTTr) Platform, Harrill Lab (AID 2284012).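 Further: cells exposed to compound for six hours; intended direction is loss of nuclei count meaning fewer cells.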 A digest of the protocol: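 Cell count from high-content imaging of Hoechst-labeled nuclei serves as viability/growth readout. Chemicals were applied to MCF-7 cells in eight concentrations for six hours, with fitting in both directions relative to DMSO.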

The target in test [9] is Nuclear receptor subfamily 4 group A member 2 (Homo sapiens) (UniProt P43354). Kind of test: ATG_NURR1_TRANS: Attagene TRANS-FACTORIAL HepG2 Assay for human Nuclear Receptor Related Protein 1 (NURR1) (AID 2282985). Conditions: HepG2 Attagene TRANS reporter, mRNA readout. The procedure, abridged:
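Reporter transcript induction, measured by RT-PCR with fluorescent labelling, HpaI digestion and capillary electrophoresis, after 24 hr dosing of human HepG2 cells transiently expressing an exogenous NR-Gal4 fusion with GAL4-UAS-driven reporters; DMSO as baseline.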

Read-out in test [10]: Pselectin, SELP (gene 6403)
Kind of test: BSK_4H_Pselectin: BioMAP Diversity Plus: 4H Assay for Pselectin Biomarker Activity (AID 2283026; active means hit-call score of the fitted dose curve at least 0.9, where 1 is the maximum; inactive means score below 0.9). Conditions: primary human endothelial cells (HUVEC); actives raise or lower the signal. A digest of the protocol:
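ELISA of surface P-selectin on HUVEC, 24 h after dosing, with parallel SRB staining (0.1% after 10% TCA fixation, 560 nm) for overt cytotoxicity. Activity fitted in both directions relative to DMSO.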

Read-out in test [11]: Macrophage colony-stimulating factor (MCSF), CSF1 (gene 1435)
Kind of test: BSK_CASM3C_MCSF: BioMAP Diversity Plus: CASM3C Assay for Macrophage colony-stimulating factor (MCSF) Biomarker Activity (AID 2283044; active means hit-call score of the fitted dose curve at least 0.9, where 1 is the maximum; inactive means score below 0.9;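 further: M-CSF protein amount quantified by ELISA after 24 h exposure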). Conditions: primary human coronary artery smooth muscle cells; actives raise or lower the signal.

Read-out in test [12]: Low-density lipoprotein receptor (LDLR), LDLR (gene 3949)
Nature of the test: BSK_CASM3C_LDLR: BioMAP Diversity Plus: CASM3C Assay for Low-density lipoprotein receptor (LDLR) Biomarker Activity (AID 2283045; active means hit-call score of the fitted dose curve at least 0.9, where 1 is the maximum; inactive means score below 0.9;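 further: LDLR protein level on the cell surface quantified by ELISA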). Conditions: primary human coronary artery smooth muscle cells; actives raise or lower the signal.

Read-out in test [13]: serum amyloid A (SAA), SAA1 (gene 6288)
Nature of the test: BSK_CASM3C_SAA: BioMAP Diversity Plus: CASM3C Assay for serum amyloid A (SAA) Biomarker Activity (AID 2283049; active means hit-call score of the fitted dose curve at least 0.9, where 1 is the maximum; inactive means score below 0.9;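 further: SAA protein level quantified by ELISA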). Conditions: primary human coronary artery smooth muscle cells; actives raise or lower the signal.

Read-out in test [14]: Interferon-gamma inducible Protein 10 (IP10), CXCL10 (gene 3627)
Kind of test: BSK_hDFCGF_IP10: BioMAP Diversity Plus: hDFCGF Assay for Interferon-gamma inducible Protein 10 (IP10) Biomarker Activity (AID 2283053; active means hit-call score of the fitted dose curve at least 0.9, where 1 is the maximum; inactive means score below 0.9). Conditions: primary human foreskin fibroblasts; actives raise or lower the signal. The procedure, abridged:
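ELISA quantification of IP-10 after a 24 h chemical exposure of human dermal foreskin fibroblast primary cultures. Both increases and decreases versus DMSO fitted.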

Read-out in test [15]: Vascular cell adhesion molecule 1 (VCAM1), VCAM1 (gene 7412)
Kind of test: BSK_CASM3C_VCAM1: BioMAP Diversity Plus: CASM3C Assay for Vascular cell adhesion molecule 1 (VCAM1) Biomarker Activity (AID 2283055; active means hit-call score of the fitted dose curve at least 0.9, where 1 is the maximum; inactive means score below 0.9;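 further: VCAM-1 protein level quantified by ELISA on the cells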). Conditions: primary human coronary artery smooth muscle cells; actives raise or lower the signal.

Read-out in test [16]: Macrophage colony-stimulating factor (MCSF), CSF1 (gene 1435)
Nature of the test: BSK_hDFCGF_MCSF: BioMAP Diversity Plus: hDFCGF Assay for Macrophage colony-stimulating factor (MCSF) Biomarker Activity (AID 2283060; active means hit-call score of the fitted dose curve at least 0.9, where 1 is the maximum; inactive means score below 0.9). Conditions: AC50: primary human foreskin fibroblasts, actives raise or lower the signal unless noted; outcome: primary human foreskin fibroblasts, actives raise or lower the signal unless noted. A digest of the protocol:
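Primary human foreskin fibroblasts dosed with chemical; 24 h later, M-CSF quantified by ELISA; curves fitted in both directions vs DMSO negative control.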

Read-out in test [17]: Monokine induced gamma interferon (MIG), CXCL9 (gene 4283)
Nature of the test: BSK_hDFCGF_MIG: BioMAP Diversity Plus: hDFCGF Assay for Monokine induced gamma interferon (MIG) Biomarker Activity (AID 2283063; active means hit-call score of the fitted dose curve at least 0.9, where 1 is the maximum; inactive means score below 0.9). Conditions: primary human foreskin fibroblasts; actives raise or lower the signal. A digest of the protocol:
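Chemicals were added to primary human foreskin fibroblast cultures, which were sampled 24 h later. MIG levels were then quantified by ELISA and responses fitted in both directions relative to DMSO.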

Test [18] concerns the target Steroid hormone receptor ERR1 (Homo sapiens) (UniProt P11474). Kind of test: ATG_ERRa_TRANS: Attagene TRANS-FACTORIAL HepG2 Assay for human Estrogen-Related Receptor alpha (ERRa) (AID 2282971). Conditions: HepG2 Attagene TRANS reporter, ERRa transactivation. A digest of the protocol: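 Reporter transcript induction was quantified by RT-PCR and capillary electrophoresis of FAM-labelled, HpaI-cut products after 24 h treatment of HepG2 cells carrying transiently transfected GAL4-UAS reporter units and an exogenous ERRa-Gal4 fusion; activity scored as increase over DMSO.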

Test [19] can be described thus: ATG_ERE_CIS: Attagene CIS-FACTORIAL HepG2 Assay for Estrogen Response Element (ERE) (AID 2282940; active means hit-call score of the fitted dose curve at least 0.9, where 1 is the maximum; inactive means score below 0.9). Conditions: HepG2 ERE cis-reporter, Attagene RNA transcript; actives raise or lower the signal. A digest of the protocol:
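Cells used were human hepatoma HepG2, transfected with multiple reporter transcription units under cis-regulatory promoters. Reporter mRNA, read 24 h post-dosing via fluorescent RT-PCR products on capillary electrophoresis, was fitted bidirectionally relative to DMSO.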

In test [20] the target is Aryl hydrocarbon receptor (Homo sapiens) (UniProt P35869). Kind of test: ATG_Ahr_CIS: Attagene CIS-FACTORIAL HepG2 Assay for human Aryl Hydrocarbon Receptor (Ahr) (AID 2282930; active means hit-call score of the fitted dose curve at least 0.9, where 1 is the maximum; inactive means score below 0.9). Conditions: HepG2 AhR cis-factorial reporter transcription; actives raise or lower the signal. The procedure, abridged:
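Transient MRTU transfection of HepG2 → 24 h compound exposure → total RNA, oligo(dT) RT → PCR, 6-FAM extension, HpaI cut → CE fluorescence. DMSO = baseline; bidirectional curve fit.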

Inconclusive results are not listed. Some compounds were tested as several samples or in several runs, with calls that do not always agree. The source made the active and inactive calls. How the source made its calls, unless noted: active means hit-call score of the fitted dose curve at least 0.9, where 1 is the maximum; inconclusive means response in the unintended direction; inactive means score below 0.9.

What is called AC50 is the concentration giving half of the maximal activity seen.

Aryl hydrocarbon receptor (Homo sapiens), sequence (P35869 whole entry, looked up): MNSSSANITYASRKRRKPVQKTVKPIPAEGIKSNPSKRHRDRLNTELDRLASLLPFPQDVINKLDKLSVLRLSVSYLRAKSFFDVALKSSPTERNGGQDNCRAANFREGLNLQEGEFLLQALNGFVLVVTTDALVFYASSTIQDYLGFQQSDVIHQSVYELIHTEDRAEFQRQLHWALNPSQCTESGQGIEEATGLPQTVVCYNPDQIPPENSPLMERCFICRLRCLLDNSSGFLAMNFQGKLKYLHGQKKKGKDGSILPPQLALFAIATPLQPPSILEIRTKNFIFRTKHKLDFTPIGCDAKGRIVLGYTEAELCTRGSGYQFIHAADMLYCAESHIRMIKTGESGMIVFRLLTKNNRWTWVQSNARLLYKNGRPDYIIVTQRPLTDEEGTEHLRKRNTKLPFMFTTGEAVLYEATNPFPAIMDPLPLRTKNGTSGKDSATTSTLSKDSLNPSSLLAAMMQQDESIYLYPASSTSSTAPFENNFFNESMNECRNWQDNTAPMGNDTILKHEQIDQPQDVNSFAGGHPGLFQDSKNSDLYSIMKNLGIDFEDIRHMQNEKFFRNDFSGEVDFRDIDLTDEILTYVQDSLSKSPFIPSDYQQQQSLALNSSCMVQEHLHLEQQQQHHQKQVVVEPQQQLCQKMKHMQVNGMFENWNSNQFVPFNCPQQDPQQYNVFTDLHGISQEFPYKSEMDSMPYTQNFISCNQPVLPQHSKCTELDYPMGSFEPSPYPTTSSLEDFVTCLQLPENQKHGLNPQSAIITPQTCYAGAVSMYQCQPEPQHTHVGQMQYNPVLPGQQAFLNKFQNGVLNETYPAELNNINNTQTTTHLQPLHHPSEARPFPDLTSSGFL
Estrogen receptor beta (Homo sapiens), sequence (Q92731 whole entry, looked up, the tested form may be a part): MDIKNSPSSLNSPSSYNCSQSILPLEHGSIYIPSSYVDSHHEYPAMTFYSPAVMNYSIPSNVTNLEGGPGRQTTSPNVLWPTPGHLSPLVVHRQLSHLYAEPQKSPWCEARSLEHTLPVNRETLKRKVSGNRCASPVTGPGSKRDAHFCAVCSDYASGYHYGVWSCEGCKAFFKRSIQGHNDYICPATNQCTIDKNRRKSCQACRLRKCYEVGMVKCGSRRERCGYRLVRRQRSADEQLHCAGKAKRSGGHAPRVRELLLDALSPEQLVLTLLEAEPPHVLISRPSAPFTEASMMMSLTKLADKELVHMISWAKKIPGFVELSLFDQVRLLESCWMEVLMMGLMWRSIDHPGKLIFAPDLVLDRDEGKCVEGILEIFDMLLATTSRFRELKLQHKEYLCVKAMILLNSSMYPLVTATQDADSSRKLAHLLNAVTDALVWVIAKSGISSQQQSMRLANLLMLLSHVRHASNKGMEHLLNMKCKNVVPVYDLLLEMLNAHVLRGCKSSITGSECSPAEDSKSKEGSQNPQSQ
Steroid hormone receptor ERR1 (Homo sapiens), sequence (P11474 whole entry, looked up, the tested form may be a part): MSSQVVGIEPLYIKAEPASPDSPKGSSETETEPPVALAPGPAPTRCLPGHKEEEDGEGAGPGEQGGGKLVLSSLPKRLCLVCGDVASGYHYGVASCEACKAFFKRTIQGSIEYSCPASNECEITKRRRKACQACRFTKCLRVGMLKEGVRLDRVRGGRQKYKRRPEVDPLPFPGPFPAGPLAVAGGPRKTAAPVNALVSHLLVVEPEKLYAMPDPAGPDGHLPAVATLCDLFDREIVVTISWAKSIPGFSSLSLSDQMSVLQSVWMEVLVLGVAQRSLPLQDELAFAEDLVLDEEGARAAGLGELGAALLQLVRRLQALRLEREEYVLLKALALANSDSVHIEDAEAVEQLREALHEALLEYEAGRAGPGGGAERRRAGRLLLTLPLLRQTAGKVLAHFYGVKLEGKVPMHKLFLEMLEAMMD
human Retinoic Acid Receptor gamma (RARg), RARG (gene 5916), sequence (P13631 whole entry, looked up, the tested form may be a part): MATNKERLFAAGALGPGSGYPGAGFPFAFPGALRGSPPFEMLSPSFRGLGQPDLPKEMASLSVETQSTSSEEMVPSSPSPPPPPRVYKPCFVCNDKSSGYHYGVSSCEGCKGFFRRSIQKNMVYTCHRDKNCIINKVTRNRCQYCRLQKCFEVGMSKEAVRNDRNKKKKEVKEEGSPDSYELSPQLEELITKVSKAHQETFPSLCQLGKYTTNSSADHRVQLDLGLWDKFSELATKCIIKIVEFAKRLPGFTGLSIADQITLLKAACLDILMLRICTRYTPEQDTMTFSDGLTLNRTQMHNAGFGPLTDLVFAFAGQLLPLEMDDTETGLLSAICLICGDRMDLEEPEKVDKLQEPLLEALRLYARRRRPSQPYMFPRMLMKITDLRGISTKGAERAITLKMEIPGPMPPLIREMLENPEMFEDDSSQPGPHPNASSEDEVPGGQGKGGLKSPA
Estrogen-related receptor gamma (Homo sapiens), sequence (P62508 whole entry, looked up, the tested form may be a part): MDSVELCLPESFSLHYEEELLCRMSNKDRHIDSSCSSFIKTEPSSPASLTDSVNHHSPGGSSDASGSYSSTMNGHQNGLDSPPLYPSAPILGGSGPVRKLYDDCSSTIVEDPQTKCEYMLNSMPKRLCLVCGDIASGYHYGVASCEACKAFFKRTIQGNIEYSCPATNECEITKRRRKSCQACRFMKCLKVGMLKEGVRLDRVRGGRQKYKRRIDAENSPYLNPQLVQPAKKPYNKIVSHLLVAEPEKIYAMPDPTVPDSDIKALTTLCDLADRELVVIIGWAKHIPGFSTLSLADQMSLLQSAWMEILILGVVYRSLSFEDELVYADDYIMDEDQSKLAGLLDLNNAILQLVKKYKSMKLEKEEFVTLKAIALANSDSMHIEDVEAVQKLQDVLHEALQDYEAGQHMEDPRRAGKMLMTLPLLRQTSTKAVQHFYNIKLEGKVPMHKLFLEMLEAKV
Retinoic acid receptor RXR-alpha (Homo sapiens), sequence (P19793 whole entry, looked up, the tested form may be a part): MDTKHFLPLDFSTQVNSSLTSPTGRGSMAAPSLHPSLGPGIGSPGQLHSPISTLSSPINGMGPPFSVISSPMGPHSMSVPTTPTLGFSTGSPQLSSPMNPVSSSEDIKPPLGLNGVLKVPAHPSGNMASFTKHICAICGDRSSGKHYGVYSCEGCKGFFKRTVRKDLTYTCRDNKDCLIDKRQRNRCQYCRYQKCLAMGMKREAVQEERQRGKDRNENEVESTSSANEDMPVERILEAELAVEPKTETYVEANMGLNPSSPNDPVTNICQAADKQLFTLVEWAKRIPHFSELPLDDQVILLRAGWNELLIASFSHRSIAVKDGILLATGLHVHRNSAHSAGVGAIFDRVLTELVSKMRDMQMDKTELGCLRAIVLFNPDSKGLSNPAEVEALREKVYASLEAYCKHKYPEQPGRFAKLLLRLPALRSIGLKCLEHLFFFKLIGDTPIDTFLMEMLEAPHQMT
Nuclear receptor subfamily 4 group A member 2 (Homo sapiens), sequence (P43354 whole entry, looked up, the tested form may be a part): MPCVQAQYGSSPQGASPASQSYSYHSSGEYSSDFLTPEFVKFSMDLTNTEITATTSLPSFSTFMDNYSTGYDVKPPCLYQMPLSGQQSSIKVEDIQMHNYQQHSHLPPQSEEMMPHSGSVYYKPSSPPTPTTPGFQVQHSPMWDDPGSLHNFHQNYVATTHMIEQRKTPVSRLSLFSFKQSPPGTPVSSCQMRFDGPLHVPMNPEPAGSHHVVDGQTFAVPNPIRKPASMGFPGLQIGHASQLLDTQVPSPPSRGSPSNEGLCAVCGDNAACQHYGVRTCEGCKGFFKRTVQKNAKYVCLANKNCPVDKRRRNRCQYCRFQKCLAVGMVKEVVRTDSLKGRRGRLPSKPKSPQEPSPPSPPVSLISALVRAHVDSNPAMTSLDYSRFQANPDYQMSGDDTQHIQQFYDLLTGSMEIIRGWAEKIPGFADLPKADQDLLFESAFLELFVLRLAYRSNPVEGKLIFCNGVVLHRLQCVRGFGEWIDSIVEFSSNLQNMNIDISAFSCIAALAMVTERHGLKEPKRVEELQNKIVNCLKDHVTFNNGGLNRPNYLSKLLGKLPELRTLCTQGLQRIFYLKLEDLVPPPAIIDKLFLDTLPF

Consider `O=C(Oc1ccccc1)c1ccccc1`, for which the result in [1], in test [2], in test [3], in [4], in test [5] and in test [6] was inactive. Also, the result in test [7] and in [8] was inactive.
With `COC(=O)CCSCCC(=O)OC`, the molecule was classed as inactive in test [1] and in [2].
As for `Cc1ccccc1S(=O)(=O)O`, the molecule was called inactive in test [3] and in test [4].
`CO[Si](CCCNCCN)(OC)OC`: the result in [9], in test [3], in test [4] and in test [7] was inactive.
Regarding `CCC(C)=NO`, the outcome in test [10], in test [11], in test [12], in test [13], in test [14] and in [15] was inactive. The outcome in test [16], in test [17], in test [3], in test [4], in test [5] and in [6] was inactive. Further, the call in [8] was inactive. The AC50 in [7] was 50 µM (active).
In the case of `CCC(C)C1N=C(C)C(C)S1` (stereo not given), the result in test [18] and in [1] was inactive.
With `Oc1cccc2ccccc12`, the outcome in test [9], in test [10], in [11], in test [12], in [13] and in test [14] was inactive. Besides, the result in test [15], in test [16], in [17], in [5], in [6] and in test [7] was inactive. In addition, the result in test [8] was inactive. The AC50 is 39.1 µM (active) in test [3] and 49.2 µM (active) in test [4].
Consider `CC/C=C\CCCCCO`, for which the call in [18] was inactive.
Regarding `COC(OC)C(C)c1ccccc1` (stereo not given), in [19], the call was inactive.
With `CN(C)CCCN1c2ccccc2CCc2ccc(Cl)cc21`, the molecule was called inactive in [20], in [1] and in test [8].
As to `O=C(O)/C=C\C(=O)O`, the result in [18], in [1], in test [3], in test [4], in test [5] and in test [6] was inactive. The molecule was called inactive in [8].
`CC(C)(C)NC(=O)[C@@H]1CN(Cc2cccnc2)CCN1C[C@@H](O)C[C@@H](Cc1ccccc1)C(=O)N[C@H]1c2ccccc2C[C@H]1O`: the AC50 in test [20] was 57.2 µM (active).
As for `O=C(C1CCCCC1)N1CC(=O)N2CCc3ccccc3C2C1` (stereo not given), in test [20], the concentration at half-maximal activity (AC50) is 27.8 µM (active). Further, the call in test [2] and in test [8] was inactive.
In the case of `CC/C=C/CCO`, in test [1], the result was inactive.
As for `CC[N+](CC)(CC(=O)Nc1c(C)cccc1C)Cc1ccccc1` (tested in a mixture with another compound), the result in [10], in test [11], in [12], in [13], in test [14] and in [15] was inactive. Also, the outcome in test [16], in test [17], in test [5], in [6], in test [7] and in [8] was inactive. For the same molecule, the AC50 in test [11] was 5.41 µM (active); in test [12], 0.591 µM (active).
With `O=C(O)Cc1c[nH]c2ccccc12`, the outcome in test [18], in test [1], in test [9] and in test [8] was inactive.
`CC1=NN(c2cc(Cl)c(S(=O)(=O)O)cc2Cl)C(=O)C1N=Nc1ccc(S(=O)(=O)O)cc1` (stereo not given): the outcome in test [20] and in [7] was inactive.
Consider `CC1=C(CC(=O)O)c2cc(F)ccc2/C1=C\c1ccc(S(C)=O)cc1` (stereo not given), for which, in test [20], the AC50 was 3.48 µM (active). Also, the result in [8] was inactive.
Consider `Sc1nc2ccccc2s1`, for which the outcome in [10], in test [11], in [12], in [13], in test [14] and in test [16] was inactive. Further, the result in test [17], in test [3], in test [4] and in test [7] was inactive. Besides, the AC50 in test [15] is 0.016 µM (active).
In the case of `C=CCOC(=O)C(=C)C`, the molecule was called inactive in test [18], in [1] and in [2].
For the molecule `COC(=O)[C@]1(C)CCC[C@@]2(C)[C@H]1CC=C1C=C(C(C)C)CC[C@@H]12`, the result in test [2], in test [3], in [4] and in [5] was inactive. Besides, the concentration at half-maximal activity (AC50) in test [6] was 0.333 µM (active).
